From the supplement of paper PMC10849652
Of roughly 8,800 targets only a part is listed; those with a hit were picked by preference. About 0.5% of all pairs of compound and target were hits.

Legend:
Assay in all cases: log2 fold change, soluble protein after heating vs DMSO (PISA); higher = thermal stabilisation; K562 lysate, 10 uM; active = over 0.2 and 3.5 SD of the protein, either way, in both replicates (recomputed)
[1] = compound: C=CC(=O)N1CCC[C@@H](n2nc(-c3ccc(Oc4ccccc4)cc3)c3c(N)ncnc32)C1 [ibrutinib]
Summary of the method: (§1)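 Quantification was by TMTpro 16plex LC-MS/MS with equalised channel sums, applied to the supernatant after 21,000xg for 90 min. Samples were crude K562 extract at 1 mg/mL protein in PBS pH 7.4 with 1 mM MgCl2, treated with 10 μM compound for 30 min, heated for 3 min across 48°C-58°C, pooled and brought to 0.5% NP-40 at 4°C. Values are log-two fold changes in thermal stability relative to solvent controls, from duplicates.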

[2] = compound: CC(=O)c1cnc2ccc(-c3cc(Cl)c(O)c(Cl)c3)nc2c1N[C@H]1CC[C@H](CN(C)C)CC1
Summary of the method: as §1

[3] = compound: CC(C)(C)Cn1c(N)nc2ccc(-c3[nH]c(C(C)(C)C)nc3-c3ccc(F)cc3)nc21 [ralimetinib]
Summary of the method: as §1

[4] = compound: CC(C)(O)CC(=O)NCCn1ccc2ncnc(Nc3ccc(Oc4cccc(C(F)(F)F)c4)c(Cl)c3)c21
Summary of the method: as §1

[5] = compound: CC(C)C1=C2N=C(C=C(N2N=C1)NCC3=CC=CC=C3)NCCCCCCN
Summary of the method: as §1

[6] = compound: CC1=C(C(CC(=O)N1)C2=CC=C(C=C2)C(F)(F)F)C(=O)NC3=C(C=C4C(=C3)C=NN4)F
Summary of the method: as §1

[7] = compound: CC1=C(C2=C(C=C1)C(=O)C3=CC=CC=C3N2CCCN)C
Summary of the method: as §1

[8] = compound: CC1=C(C=C(C=C1)NC(=O)C2=CC(=CC=C2)C(C)(C)C#N)NC3=CC4=C(C=C3)N=CN(C4=O)C
Summary of the method: as §1

[9] = compound: CC1=C(C=C(C=C1)NC(=O)C2=CC(=CC=C2)N(C)C)NC(=O)C3=CC=C(C=C3)O
Summary of the method: as §1

[10] = compound: CC1=CC=C(C=C1)SC2=C3C=C(SC3=CN=C2)C(=O)N
Summary of the method: as §1

[11] = compound: CCCS(=O)(=O)Nc1ccc(F)c(C(=O)c2c[nH]c3ncc(-c4ccc(Cl)cc4)cc23)c1F [vemurafenib]
Summary of the method: as §1

[12] = compound: CCCS(=O)(=O)Nc1ccc(F)c(C(=O)c2c[nH]c3ncc(Cl)cc23)c1F
Summary of the method: as §1

[13] = compound: CCN(CCCOc1ccc2c(Nc3cc(CC(=O)Nc4cccc(F)c4)[nH]n3)ncnc2c1)CCOP(=O)(O)O [barasertib]
Summary of the method: as §1

[14] = compound: CC[C@@H]1C(=O)N(C)c2cnc(Nc3ccc(C(=O)NC4CCN(C)CC4)cc3OC)nc2N1C1CCCC1
Summary of the method: as §1

[15] = compound: CC[C@@H]1C(=O)N(C)c2cnc(Nc3ccc(C(=O)N[C@H]4CC[C@H](N5CCN(CC6CC6)CC5)CC4)cc3OC)nc2N1C(C)C [volasertib]
Summary of the method: as §1

[16] = compound: CCn1c(C(=O)N(C2CC2)C2CC2)cc2c3c(ncn3C)c(Nc3cc(C)n(C)n3)nc21
Summary of the method: as §1

[17] = compound: CCn1cc(-c2ccnc3[nH]c(-c4cccc(CN(C)C)c4)cc23)c(-c2ccc(NC(=O)N(C)C)cc2)n1
Summary of the method: as §1

[18] = compound: CN1CCC(CNc2ccc3ncc(-c4cccc(OC(F)(F)F)c4)n3n2)CC1
Summary of the method: as §1

[19] = compound: CN1CCN(CCOc2cc(OC3CCOCC3)c3c(Nc4c(Cl)ccc5c4OCO5)ncnc3c2)CC1 [saracatinib]
Summary of the method: as §1

[20] = compound: CN1CCN(c2nc(C3=C(c4c[nH]c5ccccc45)C(=O)NC3=O)c3ccccc3n2)CC1 [sotrastaurin]
Summary of the method: as §1

Measured: log2 fold change

SSB (UniProt P05455)
Chain of UniProt P05455 (P05455 whole entry, looked up): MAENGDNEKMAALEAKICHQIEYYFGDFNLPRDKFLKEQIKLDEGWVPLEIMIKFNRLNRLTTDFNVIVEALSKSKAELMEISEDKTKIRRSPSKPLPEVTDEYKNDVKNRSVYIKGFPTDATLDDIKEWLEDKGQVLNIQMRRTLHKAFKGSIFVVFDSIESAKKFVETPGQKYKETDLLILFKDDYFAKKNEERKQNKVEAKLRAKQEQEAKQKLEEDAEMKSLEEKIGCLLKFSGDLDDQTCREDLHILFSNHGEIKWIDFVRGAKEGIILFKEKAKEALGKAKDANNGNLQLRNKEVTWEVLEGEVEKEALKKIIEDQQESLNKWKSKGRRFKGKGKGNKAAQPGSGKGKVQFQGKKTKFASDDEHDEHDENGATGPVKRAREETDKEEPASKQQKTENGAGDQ
inactive: [1] -0.007 | [2] -0.009 | [3] -0.005 | [4] -0.006 | [5] 0.004 | [6] -0.015 | [7] -0.013 | [8] -0.006 | [9] 0.007 | [10] 0.006 | [11] -0.004 | [12] -0.02 | [13] -0.001 | [14] -0.011 | [15] 0.011 | [16] 0.002 | [17] 0.011 | [18] -0.021 | [19] -0.015 | [20] -0.016

SMG7 (UniProt Q92540)
inactive: [1] 0.019 | [2] 0.041 | [3] -0.036 | [4] -0.13 | [5] 0.066 | [6] -0.02 | [7] -0.01 | [8] -0.281 | [9] 0.047 | [10] 0.03 | [11] 0.073 | [12] 0.011 | [13] 0.098 | [14] 0.071 | [15] -0.044 | [16] 0.074 | [17] -0.038 | [18] -0.014 | [19] 0.045 | [20] -0.02

SLC20A1 (UniProt Q8WUM9)
Chain of UniProt Q8WUM9 (Q8WUM9 whole entry, looked up): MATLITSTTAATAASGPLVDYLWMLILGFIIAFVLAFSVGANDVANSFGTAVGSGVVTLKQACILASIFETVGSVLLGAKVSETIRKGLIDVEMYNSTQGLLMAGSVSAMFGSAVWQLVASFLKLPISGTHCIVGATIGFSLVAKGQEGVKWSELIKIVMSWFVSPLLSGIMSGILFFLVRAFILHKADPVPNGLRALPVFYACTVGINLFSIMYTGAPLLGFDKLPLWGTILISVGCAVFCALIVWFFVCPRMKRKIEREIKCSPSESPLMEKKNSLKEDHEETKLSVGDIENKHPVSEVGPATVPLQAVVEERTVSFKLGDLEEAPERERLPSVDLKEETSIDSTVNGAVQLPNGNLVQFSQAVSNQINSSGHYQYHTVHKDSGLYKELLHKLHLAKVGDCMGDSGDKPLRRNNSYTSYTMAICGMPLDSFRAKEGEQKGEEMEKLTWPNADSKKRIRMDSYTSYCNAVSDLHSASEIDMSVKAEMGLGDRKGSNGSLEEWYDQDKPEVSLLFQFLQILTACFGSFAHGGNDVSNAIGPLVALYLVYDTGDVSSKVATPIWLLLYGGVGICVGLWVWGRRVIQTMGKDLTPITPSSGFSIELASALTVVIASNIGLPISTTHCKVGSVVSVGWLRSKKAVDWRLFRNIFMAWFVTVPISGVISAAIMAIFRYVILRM
active: [14] 0.416
inactive: [1] 0.022 | [2] -0.028 | [3] -0.013 | [4] -0.08 | [5] 0.05 | [6] 0.072 | [7] -0.015 | [8] 0.027 | [9] 0.002 | [10] -0.054 | [11] 0.099 | [12] -0.004 | [13] 0.009 | [15] -0.028 | [16] -0.061 | [17] 0.153 | [18] -0.013 | [19] 0.063 | [20] -0.006

STK26 (UniProt Q9P289)
inactive: [1] -0.043 | [2] 0.113 | [3] -0.018 | [4] 0.004 | [5] -0.015 | [6] -0.021 | [7] 0.006 | [8] -0.028 | [9] 0.035 | [10] -0.025 | [11] 0.021 | [12] -0.008 | [13] -0.009 | [14] -0.032 | [15] -0.064 | [16] 0.037 | [17] -0.045 | [18] -0.048 | [19] -0.02 | [20] 0.006

SH3GL3 isoform 3 (UniProt Q99963)
Chain of UniProt Q99963 (Q99963 whole entry, looked up): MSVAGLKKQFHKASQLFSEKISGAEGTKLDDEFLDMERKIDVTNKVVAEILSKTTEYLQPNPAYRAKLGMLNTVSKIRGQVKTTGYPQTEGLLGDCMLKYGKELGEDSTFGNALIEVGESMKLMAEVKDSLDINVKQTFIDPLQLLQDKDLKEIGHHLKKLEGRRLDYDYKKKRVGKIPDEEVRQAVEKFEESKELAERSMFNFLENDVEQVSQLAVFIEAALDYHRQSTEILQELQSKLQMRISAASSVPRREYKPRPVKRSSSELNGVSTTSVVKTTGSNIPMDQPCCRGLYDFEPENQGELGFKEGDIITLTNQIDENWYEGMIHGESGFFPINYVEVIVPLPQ
inactive: [1] 0.042 | [2] -0.104 | [3] -0.014 | [4] 0.004 | [5] 0.001 | [6] -0.017 | [7] -0.045 | [8] 0.027 | [9] 0.042 | [10] -0.102 | [11] 0.08 | [12] 0.012 | [13] 0.063 | [14] -0.032 | [15] -0.049 | [16] -0.051 | [18] 0.33 | [19] -0.008 | [20] 0.035
active: [17] -0.761

SMARCAD1 isoform 2 (UniProt Q9H4L7)
Chain of UniProt Q9H4L7 (Q9H4L7 whole entry, looked up): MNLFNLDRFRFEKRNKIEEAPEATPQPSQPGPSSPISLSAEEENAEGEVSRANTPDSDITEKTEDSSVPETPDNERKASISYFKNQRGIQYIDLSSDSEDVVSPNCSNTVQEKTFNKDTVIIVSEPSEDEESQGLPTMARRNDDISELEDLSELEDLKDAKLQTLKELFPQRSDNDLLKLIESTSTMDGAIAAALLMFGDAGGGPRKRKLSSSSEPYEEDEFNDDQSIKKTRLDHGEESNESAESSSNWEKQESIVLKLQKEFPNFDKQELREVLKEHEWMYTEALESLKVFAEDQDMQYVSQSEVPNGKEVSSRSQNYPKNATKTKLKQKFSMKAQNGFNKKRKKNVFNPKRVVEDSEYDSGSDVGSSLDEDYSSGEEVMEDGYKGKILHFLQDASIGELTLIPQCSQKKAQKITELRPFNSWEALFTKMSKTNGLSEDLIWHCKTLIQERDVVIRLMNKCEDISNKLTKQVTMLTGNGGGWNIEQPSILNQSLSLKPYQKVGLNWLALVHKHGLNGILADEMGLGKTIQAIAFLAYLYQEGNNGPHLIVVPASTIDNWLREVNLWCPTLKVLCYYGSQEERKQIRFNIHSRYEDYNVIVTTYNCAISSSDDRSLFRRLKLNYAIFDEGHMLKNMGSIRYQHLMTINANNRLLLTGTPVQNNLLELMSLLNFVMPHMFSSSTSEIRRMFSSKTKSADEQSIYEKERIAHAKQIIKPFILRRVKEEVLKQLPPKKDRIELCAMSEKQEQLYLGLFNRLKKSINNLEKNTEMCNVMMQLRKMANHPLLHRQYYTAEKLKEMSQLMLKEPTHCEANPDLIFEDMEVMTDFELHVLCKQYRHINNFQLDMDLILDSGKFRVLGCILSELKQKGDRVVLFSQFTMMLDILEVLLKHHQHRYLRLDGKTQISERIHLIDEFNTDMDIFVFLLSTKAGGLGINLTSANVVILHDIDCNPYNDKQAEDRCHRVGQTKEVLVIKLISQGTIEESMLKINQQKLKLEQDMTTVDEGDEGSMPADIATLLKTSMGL
inactive: [1] 0.006 | [2] -0.021 | [3] 0.022 | [4] -0.016 | [5] 0.007 | [6] 0.008 | [7] 0.012 | [8] 0.021 | [9] 0.014 | [10] -0.022 | [11] 0.014 | [12] 0.034 | [13] 0.021 | [14] -0.039 | [15] -0.048 | [16] 0.017 | [17] -0.005 | [18] -0.057 | [19] 0.008 | [20] 0.002

SNRPD3 (UniProt P62318)
Chain of UniProt P62318 (P62318 whole entry, looked up): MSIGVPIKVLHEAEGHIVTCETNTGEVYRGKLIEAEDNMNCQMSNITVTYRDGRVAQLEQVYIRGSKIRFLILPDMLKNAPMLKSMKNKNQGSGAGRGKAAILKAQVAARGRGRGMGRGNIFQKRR
inactive: [1] -0.033 | [2] 0.035 | [3] 0.067 | [4] -0.018 | [5] -0.05 | [6] 0.017 | [7] 0.019 | [8] -0.012 | [9] -0.004 | [10] -0.008 | [11] 0.022 | [12] -0.012 | [13] -0.006 | [14] -0.049 | [15] -0.004 | [16] 0.052 | [17] -0.254 | [18] 0.135 | [19] 0.046 | [20] 0.024

SPG11 (UniProt Q96JI7)
inactive: [1] 0.077 | [2] 0.068 | [3] 0.049 | [4] -0.024 | [5] -0.011 | [6] -0.048 | [7] -0.063 | [8] -0.061 | [9] 0.098 | [10] 0.007 | [11] 0.084 | [12] -0.011 | [13] 0.006 | [14] -0.042 | [15] -0.037 | [16] -0.05 | [17] 0.06 | [18] -0.13 | [19] 0.077 | [20] 0.007

SVIP (UniProt Q8NHG7)
Chain of UniProt Q8NHG7 (Q8NHG7 whole entry, looked up): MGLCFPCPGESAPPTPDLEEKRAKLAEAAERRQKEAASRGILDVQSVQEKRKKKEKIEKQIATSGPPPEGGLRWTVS
inactive: [1] 0.088 | [2] -0.031 | [3] 0.01 | [4] -0.062 | [5] -0.017 | [6] -0.029 | [7] -0.014 | [8] 0.075 | [9] 0.017 | [10] -0.019 | [11] -0.014 | [12] 0.014 | [13] 0.051 | [14] 0.079 | [15] 0.095 | [16] -0.11 | [17] 0.033 | [18] 0.005 | [19] 0 | [20] -0.086

SNW1 (UniProt Q13573)
Chain of UniProt Q13573 (Q13573 whole entry, looked up): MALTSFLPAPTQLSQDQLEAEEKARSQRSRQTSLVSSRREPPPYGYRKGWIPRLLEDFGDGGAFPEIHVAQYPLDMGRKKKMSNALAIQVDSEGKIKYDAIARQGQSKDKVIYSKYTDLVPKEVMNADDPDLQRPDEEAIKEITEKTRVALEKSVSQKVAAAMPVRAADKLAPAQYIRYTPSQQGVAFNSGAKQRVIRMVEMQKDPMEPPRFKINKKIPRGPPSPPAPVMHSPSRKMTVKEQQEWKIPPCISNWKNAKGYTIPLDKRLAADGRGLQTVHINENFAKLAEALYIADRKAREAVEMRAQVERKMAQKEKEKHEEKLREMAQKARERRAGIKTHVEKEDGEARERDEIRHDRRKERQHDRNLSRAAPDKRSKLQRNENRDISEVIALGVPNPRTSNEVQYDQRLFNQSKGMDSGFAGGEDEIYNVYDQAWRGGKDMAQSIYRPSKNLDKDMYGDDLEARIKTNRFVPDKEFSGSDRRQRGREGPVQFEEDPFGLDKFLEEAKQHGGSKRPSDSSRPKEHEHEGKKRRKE
inactive: [1] 0.01 | [2] 0.001 | [3] -0.005 | [4] -0.007 | [5] 0.014 | [6] 0.007 | [7] -0.045 | [8] 0.016 | [9] -0.004 | [10] 0.015 | [11] 0.019 | [12] 0.01 | [13] -0.019 | [14] 0.07 | [15] -0.021 | [16] 0 | [17] 0.191 | [18] -0.037 | [19] 0.016 | [20] -0.037

SLC11A2 isoform 3 (UniProt P49281)
Chain of UniProt P49281 (P49281 whole entry, looked up): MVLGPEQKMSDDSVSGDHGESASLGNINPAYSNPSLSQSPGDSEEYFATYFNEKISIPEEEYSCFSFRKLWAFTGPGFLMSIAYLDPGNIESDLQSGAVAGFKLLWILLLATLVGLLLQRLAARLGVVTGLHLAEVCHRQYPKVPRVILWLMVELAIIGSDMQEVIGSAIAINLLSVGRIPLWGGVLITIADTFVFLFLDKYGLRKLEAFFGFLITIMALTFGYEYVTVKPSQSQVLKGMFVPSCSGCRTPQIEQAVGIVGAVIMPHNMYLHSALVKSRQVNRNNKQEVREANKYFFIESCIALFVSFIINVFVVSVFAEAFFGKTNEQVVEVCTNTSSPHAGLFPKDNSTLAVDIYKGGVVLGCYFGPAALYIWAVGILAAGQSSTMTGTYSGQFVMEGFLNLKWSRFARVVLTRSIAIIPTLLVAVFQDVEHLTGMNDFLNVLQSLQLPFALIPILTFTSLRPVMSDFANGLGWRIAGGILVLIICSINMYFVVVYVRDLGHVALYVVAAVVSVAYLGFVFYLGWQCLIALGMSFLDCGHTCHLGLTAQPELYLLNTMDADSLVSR
inactive: [1] -0.032 | [2] -0.018 | [3] -0.038 | [4] -0.093 | [5] 0.017 | [6] 0.242 | [7] -0.001 | [8] 0.094 | [9] 0.001 | [10] 0.003 | [11] -0.009 | [12] 0.043 | [13] 0.019 | [14] 0.073 | [15] 0.026 | [16] 0.036 | [17] -0.082 | [18] 0.074 | [19] 0.028 | [20] -0.012

SRPK1 (UniProt Q96SB4)
inactive: [1] 0.031 | [2] 0.008 | [3] -0.004 | [4] -0.001 | [5] -0.005 | [6] -0.004 | [7] -0.018 | [8] 0.006 | [9] -0.029 | [10] 0.011 | [11] 0.003 | [12] 0.029 | [13] -0.014 | [14] 0.093 | [15] -0.01 | [16] 0.008 | [17] 0.055 | [18] -0.072 | [19] 0.012 | [20] 0.021

SLC25A25 isoform 3 (UniProt Q6KCM7)
inactive: [1] -0.015 | [2] -0.028 | [3] 0.011 | [4] 0.021 | [5] 0.018 | [6] 0.022 | [7] -0.036 | [8] 0.017 | [9] -0.012 | [10] 0.034 | [11] -0.011 | [12] -0.012 | [13] 0.004 | [14] 0.012 | [15] 0.03 | [16] 0.007 | [17] -0.012 | [18] -0.053 | [19] 0.016 | [20] -0.016

SLC12A6 (UniProt Q9UHW9)
Chain of UniProt Q9UHW9 (Q9UHW9 whole entry, looked up): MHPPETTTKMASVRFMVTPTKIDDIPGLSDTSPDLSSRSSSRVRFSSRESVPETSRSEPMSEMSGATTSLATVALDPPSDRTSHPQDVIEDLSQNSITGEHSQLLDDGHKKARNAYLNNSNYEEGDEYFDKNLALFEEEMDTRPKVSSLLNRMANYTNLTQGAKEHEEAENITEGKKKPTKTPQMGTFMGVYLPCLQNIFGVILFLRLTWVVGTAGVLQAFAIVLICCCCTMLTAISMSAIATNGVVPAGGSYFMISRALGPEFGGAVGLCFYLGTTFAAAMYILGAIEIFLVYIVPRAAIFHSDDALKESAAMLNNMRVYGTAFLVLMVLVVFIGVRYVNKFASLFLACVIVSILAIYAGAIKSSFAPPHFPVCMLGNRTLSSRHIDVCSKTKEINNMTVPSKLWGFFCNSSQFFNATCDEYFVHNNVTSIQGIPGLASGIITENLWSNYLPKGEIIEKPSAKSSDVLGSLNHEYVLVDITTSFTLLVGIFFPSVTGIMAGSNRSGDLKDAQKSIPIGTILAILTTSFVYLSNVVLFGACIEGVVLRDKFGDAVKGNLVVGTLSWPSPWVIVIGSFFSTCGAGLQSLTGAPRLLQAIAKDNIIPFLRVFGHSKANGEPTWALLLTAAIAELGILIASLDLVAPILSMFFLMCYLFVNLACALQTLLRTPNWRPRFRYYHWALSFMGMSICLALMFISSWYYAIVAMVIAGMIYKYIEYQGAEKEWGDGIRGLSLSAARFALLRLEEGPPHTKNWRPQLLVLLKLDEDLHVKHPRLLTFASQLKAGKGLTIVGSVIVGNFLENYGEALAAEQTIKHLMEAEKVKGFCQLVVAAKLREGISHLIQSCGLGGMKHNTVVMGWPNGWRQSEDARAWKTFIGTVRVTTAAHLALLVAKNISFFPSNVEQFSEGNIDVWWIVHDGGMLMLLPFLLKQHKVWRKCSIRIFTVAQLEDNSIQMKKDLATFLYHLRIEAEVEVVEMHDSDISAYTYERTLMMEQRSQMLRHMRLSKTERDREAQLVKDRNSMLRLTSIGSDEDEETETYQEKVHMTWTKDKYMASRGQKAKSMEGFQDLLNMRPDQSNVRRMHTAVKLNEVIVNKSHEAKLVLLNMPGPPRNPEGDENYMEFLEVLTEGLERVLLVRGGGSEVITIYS
inactive: [1] 0.01 | [2] -0.021 | [3] -0.037 | [4] -0.014 | [5] 0.011 | [6] 0.001 | [7] -0.012 | [8] 0.012 | [9] 0.024 | [10] -0.021 | [11] 0.015 | [12] 0.021 | [13] 0.002 | [14] 0.037 | [15] 0.002 | [16] 0.008 | [17] -0.06 | [18] 0.012 | [19] -0.003 | [20] -0.01

SLC38A1 (UniProt Q9H2H9)
inactive: [1] 0.001 | [2] -0.053 | [3] -0.021 | [4] -0.041 | [5] 0.037 | [6] -0.001 | [7] -0.039 | [8] 0.027 | [9] 0.018 | [10] -0.01 | [11] 0.03 | [12] -0.007 | [13] 0 | [14] 0.035 | [15] 0.066 | [16] 0.008 | [18] 0.102 | [19] -0.002 | [20] 0.024
active: [17] -0.269

SPNS1 (UniProt Q9H2V7)
inactive: [1] 0.02 | [2] -0.001 | [3] 0.005 | [4] -0.009 | [5] 0.007 | [6] -0.009 | [7] -0.007 | [8] 0.047 | [9] -0.029 | [10] 0.012 | [11] 0 | [12] 0.036 | [13] -0.004 | [14] 0.154 | [15] -0.004 | [16] -0.097 | [17] -0.014 | [18] 0.064 | [19] -0.006 | [20] 0.02
